{"source": "PubChem BioAssay (Tox21)", "note": "Inconclusive results are not listed. Entries that show only a call come without a potency. The source made the active and inactive calls. The call rests on the fitted dose curve; in most records, active means well fitted cell-killing curve with a large enough effect in the repeat runs; inconclusive means weak or mixed curves, or effect the other way; inactive means flat fitted curve, though single readings scatter. Further: top concentration of the series differs between compounds; nearly all actives have a fitted effect of over 50% in size.", "data": [{"assay": "qHTS RealTime-Glo MT Cell Viability Assay in HEK293 cells - 24 hour (AID 1224886)", "conditions": "RealTime-Glo luminescence; series mostly up to 76.8 µM", "method_in_brief": "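Reads taken at 0, 8, 16, 24, 32 and 40 h from the same wells. HEK293 cells (600/well) carried RealTime-Glo reagents from seeding, with compound added after a 5 h settle at 37 C.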", "values": [{"smiles": "O=C(CCNNC(=O)c1ccncc1)NCc1ccccc1", "Potency": "inactive"}, {"smiles": "CCCN1C[C@H](CSC)C[C@@H]2c3cccc4[nH]cc(c34)C[C@H]21", "Potency": "inactive"}, {"smiles": "CC(C)NCC(O)COc1ccc(COCCOC(C)C)cc1", "note": "(centres undefined)", "Potency": "inactive"}, {"smiles": "O=C(O)c1cc(Br)c(O)c(Br)c1", "Potency": "inactive"}, {"smiles": "C[Si](C)=O", "activity change, negative = cytotoxicity": "0.58% [at 6.97 µM] (inactive)"}, {"smiles": "Oc1ccccc1-c1nnco1", "Potency": "inactive"}, {"smiles": "O=C1c2ccccc2C(=O)C1c1ccccc1", "Potency": "inactive"}, {"smiles": "CC(=O)N[C@@H](CCC(=O)O)C(=O)O", "Potency": "inactive"}, {"smiles": "Cc1cccc(C)c1NC(=O)c1ccccc1C(=O)O", "Potency": "inactive"}, {"smiles": "Oc1cn2c(n1)Nc1ccc(Cl)c(Cl)c1C2", "activity change, negative = cytotoxicity": "2% [at 15.8 µM] (inactive)"}, {"smiles": "c1ccc2c(c1)ccc1c3ccccc3ccc21", "Potency": "inactive"}, {"smiles": "C=C(C)C(=O)OCCOP(=O)(O)OCCOC(=O)C(=C)C", "Potency": "inactive"}, {"smiles": "CC(C)CCCC(C)(C)O", "Potency": "inactive"}, {"smiles": "CCCCCCCCSCC", "Potency": "inactive"}, {"smiles": "CCOc1cc(NC(C)=O)ccc1C(=O)OC", "Potency": "inactive"}, {"smiles": "COc1cc2c(cc1OC)[C@@H]1CC(=O)[C@@H](CC(C)C)CN1CC2", "Potency": "inactive"}, {"smiles": "COC(=O)c1ccccc1C(=O)c1ccc(OCCN2CCCCC2)cc1", "Potency": "inactive"}, {"smiles": "COc1cc(C(=S)N2CCOCC2)cc(OC)c1OC", "Potency": "inactive"}, {"smiles": "CC(N)C(=O)OC(C)(C)Cc1ccc(Cl)cc1", "note": "(centres undefined)", "Potency": "inactive"}, {"smiles": "CCCCCCCCCCCCCC", "Potency": "inactive"}, {"smiles": "CCCCCCN", "Potency": "inactive"}, {"smiles": "CN(C)c1ccc(C=O)cc1", "Potency": "inactive"}, {"smiles": "O=S(=O)(O)c1cc(O)c2ccc(Nc3ccccc3)cc2c1", "Potency": "inactive"}, {"smiles": "CCCCOCCOC(=O)COc1nc(Cl)c(Cl)cc1Cl", "Potency": "inactive"}, {"smiles": "CN(CCOc1ccc(NS(C)(=O)=O)cc1)CCc1ccc(NS(C)(=O)=O)cc1", "Potency": "inactive"}, {"smiles": "C=COCCOCCOCCOC=C", "Potency": "inactive"}, {"smiles": "O=C(CCN1CCN(CCO)CC1)N1c2ccccc2Sc2ccc(C(F)(F)F)cc21", "Potency": "inactive"}, {"smiles": "Cc1cccc2nccnc12", "Potency": "inactive"}, {"smiles": "CC(C)CC(C)CC(C)CC(C)COC(=O)c1ccccc1C(=O)OCC(C)CC(C)CC(C)CC(C)C", "note": "(centres undefined)", "Potency": "inactive"}, {"smiles": "C=CC(OCC)OCC", "Potency": "inactive"}, {"smiles": "CC(=O)CCCCn1c(=O)c2c(ncn2C)n(C)c1=O", "Potency": "inactive"}, {"smiles": "Cc1ccc2c(c1)OCC(=O)CO2", "Potency": "inactive"}, {"smiles": "CC1(C)S[C@@H]2[C@H](N=CN3CCCCCC3)C(=O)N2[C@H]1C(=O)O", "Potency": "inactive"}, {"smiles": "O=C(OCC1(COC(=O)c2cccnc2)CCCC(COC(=O)c2cccnc2)(COC(=O)c2cccnc2)C1O)c1cccnc1", "Potency": "inactive"}, {"smiles": "Cc1ccccc1N=O", "Potency": "inactive"}, {"smiles": "Cc1ccccc1OCC(O)CO", "note": "(centres undefined)", "Potency": "inactive"}, {"smiles": "O=C(O)c1ccc(Cl)cc1Cl", "Potency": "inactive"}]}, {"assay": "qHTS RealTime-Glo MT Cell Viability Assay in HEK293 cells - 8 hour (AID 1224887)", "conditions": "RealTime-Glo luminescence; series mostly up to 76.8 µM", "method_in_brief": "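600 cells/well were plated with the nonlytic NanoLuc/prosubstrate reagent, pre-incubated 5 h, then given 23 nL of compound in DMSO. Incubation at 37 C for 40 h, with luminescence from viable-cell-reduced substrate read repeatedly from 0 h.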", "values": [{"smiles": "O=C(CCNNC(=O)c1ccncc1)NCc1ccccc1", "Potency": "inactive"}, {"smiles": "CCCN1C[C@H](CSC)C[C@@H]2c3cccc4[nH]cc(c34)C[C@H]21", "Potency": "inactive"}, {"smiles": "CC(C)NCC(O)COc1ccc(COCCOC(C)C)cc1", "note": "(centres undefined)", "Potency": "inactive"}, {"smiles": "O=C(O)c1cc(Br)c(O)c(Br)c1", "Potency": "inactive"}, {"smiles": "C[Si](C)=O", "activity change, negative = cytotoxicity": "-1.9% [at 6.97 µM] (inactive)"}, {"smiles": "Oc1ccccc1-c1nnco1", "Potency": "inactive"}, {"smiles": "O=C1c2ccccc2C(=O)C1c1ccccc1", "Potency": "inactive"}, {"smiles": "CC(=O)N[C@@H](CCC(=O)O)C(=O)O", "Potency": "inactive"}, {"smiles": "Cc1cccc(C)c1NC(=O)c1ccccc1C(=O)O", "Potency": "inactive"}, {"smiles": "Oc1cn2c(n1)Nc1ccc(Cl)c(Cl)c1C2", "activity change, negative = cytotoxicity": "1.19% [at 15.8 µM] (inactive)"}, {"smiles": "c1ccc2c(c1)ccc1c3ccccc3ccc21", "Potency": "inactive"}, {"smiles": "C=C(C)C(=O)OCCOP(=O)(O)OCCOC(=O)C(=C)C", "Potency": "inactive"}, {"smiles": "CC(C)CCCC(C)(C)O", "Potency": "inactive"}, {"smiles": "CCCCCCCCSCC", "Potency": "inactive"}, {"smiles": "CCOc1cc(NC(C)=O)ccc1C(=O)OC", "Potency": "inactive"}, {"smiles": "COc1cc2c(cc1OC)[C@@H]1CC(=O)[C@@H](CC(C)C)CN1CC2", "Potency": "inactive"}, {"smiles": "COC(=O)c1ccccc1C(=O)c1ccc(OCCN2CCCCC2)cc1", "Potency": "inactive"}, {"smiles": "COc1cc(C(=S)N2CCOCC2)cc(OC)c1OC", "Potency": "inactive"}, {"smiles": "CC(N)C(=O)OC(C)(C)Cc1ccc(Cl)cc1", "note": "(centres undefined)", "Potency": "inactive"}, {"smiles": "CCCCCCCCCCCCCC", "Potency": "inactive"}, {"smiles": "CCCCCCN", "Potency": "inactive"}, {"smiles": "CN(C)c1ccc(C=O)cc1", "Potency": "inactive"}, {"smiles": "O=S(=O)(O)c1cc(O)c2ccc(Nc3ccccc3)cc2c1", "Potency": "inactive"}, {"smiles": "CCCCOCCOC(=O)COc1nc(Cl)c(Cl)cc1Cl", "Potency": "inactive"}, {"smiles": "CN(CCOc1ccc(NS(C)(=O)=O)cc1)CCc1ccc(NS(C)(=O)=O)cc1", "Potency": "inactive"}, {"smiles": "C=COCCOCCOCCOC=C", "Potency": "inactive"}, {"smiles": "O=C(CCN1CCN(CCO)CC1)N1c2ccccc2Sc2ccc(C(F)(F)F)cc21", "Potency": "inactive"}, {"smiles": "Cc1cccc2nccnc12", "Potency": "inactive"}, {"smiles": "CC(C)CC(C)CC(C)CC(C)COC(=O)c1ccccc1C(=O)OCC(C)CC(C)CC(C)CC(C)C", "note": "(centres undefined)", "Potency": "inactive"}, {"smiles": "C=CC(OCC)OCC", "Potency": "inactive"}, {"smiles": "CC(=O)CCCCn1c(=O)c2c(ncn2C)n(C)c1=O", "Potency": "inactive"}, {"smiles": "Cc1ccc2c(c1)OCC(=O)CO2", "Potency": "inactive"}, {"smiles": "CC1(C)S[C@@H]2[C@H](N=CN3CCCCCC3)C(=O)N2[C@H]1C(=O)O", "Potency": "inactive"}, {"smiles": "O=C(OCC1(COC(=O)c2cccnc2)CCCC(COC(=O)c2cccnc2)(COC(=O)c2cccnc2)C1O)c1cccnc1", "Potency": "inactive"}, {"smiles": "Cc1ccccc1N=O", "Potency": "inactive"}, {"smiles": "Cc1ccccc1OCC(O)CO", "note": "(centres undefined)", "Potency": "inactive"}, {"smiles": "O=C(O)c1ccc(Cl)cc1Cl", "Potency": "inactive"}]}]}
